The assay relates to Salmonella enterica serovar Typhimurium 14028s. Put plainly: approximate change in surviving CFU after surface colonization relative to water-only control (log10 CFU/mL change); higher = more surviving bacteria (less inhibition of surface colonization). The conditions noted are these: not stated (Biolog proprietary concentration), surface: plastic 96-well plate, 20-24 h at 25 °C.

For the compound `O=C(O)c1ccccc1O` [2-Hydroxy Benzoic Acid (Salicylic Acid)], the “approximate change in surviving CFU (log10)” value (“approximate change … (log10)” for short) (Biolog plate: PM2, Biolog well: E6) was -1.72.
As to `COC(=O)[C@@H](C)O` [D-Lactic Acid Methyl Ester], the “approximate change … (log10)” value (Biolog plate: PM2, Biolog well: F1) was -0.15.
As for `O=C(O)[C@H](O)[C@@H](O)[C@H](O)[C@H](O)CO[C@H]1O[C@H](CO)[C@H](O)[C@H](O)[C@H]1O` [Melibionic Acid], under “Biolog plate: PM2, Biolog well: F3”, the “approximate change … (log10)” value came to 0.3.
Consider `O=C(O)[C@]1(O)C[C@@H](O)[C@@H](O)[C@H](O)C1` [Quinic Acid], for which the “approximate change … (log10)” value (Biolog plate: PM2, Biolog well: F6) is 1.09.
On to `CC(O)C(C)O` (stereo not given) [2,3-Butanediol], for which the “approximate change … (log10)” value (Biolog plate: PM2, Biolog well: H10) was -0.708.
For the compound `N[C@@H](CS)C(=O)O` [L-Cysteine], for the setting “Biolog plate: PM3, Biolog well: A11”, the “approximate change … (log10)” value was found to be 0.88.
On to `CC(C)[C@@H](N)C(=O)O` [D-Valine], for which, under “Biolog plate: PM3, Biolog well: C9”, the “approximate change … (log10)” value was -0.172.
Regarding `NO` [Hydroxylamine], the “approximate change … (log10)” value (Biolog plate: PM3, Biolog well: D4) was -0.687.
As to `CN` [Methylamine], the “approximate change … (log10)” value (Biolog plate: PM3, Biolog well: D5) is -1.05.
With `NCCO` [Ethanolamine], the “approximate change … (log10)” value (Biolog plate: PM3, Biolog well: D9) was -0.408.
As for `CC(O)C(N)=O` (racemic) [D,L-Lactamide], the “approximate change … (log10)” value (Biolog plate: PM3, Biolog well: E7) was -1.78.
Turning to `NC(=O)NC1NC(=O)NC1=O` (stereo not given) [Allantoin], the “approximate change … (log10)” value (Biolog plate: PM3, Biolog well: G5) is 0.258.
Consider `C[C@H](N)C(=O)N[C@@H](CCC(=O)O)C(=O)O`, for which, under “Biolog plate: PM3, Biolog well: H3”, the “approximate change … (log10)” value amounted to 0.451.
Turning to `NCC(=O)N[C@@H](CC(N)=O)C(=O)O`, the “approximate change … (log10)” value (Biolog plate: PM3, Biolog well: H8) stood at 0.107.
As to `CSCC[C@H](NC(=O)CN)C(=O)O`, the “approximate change … (log10)” value (Biolog plate: PM3, Biolog well: H11) was -0.558.
In the case of `N[C@@H](Cc1c[nH]c2ccccc12)C(=O)O` [L-Tryptophan], the “approximate change … (log10)” value (Biolog plate: PM3, Biolog well: B12) is -1.05.
As to `NCCCC[C@@H](N)C(=O)O` [D-Lysine], under “Biolog plate: PM3, Biolog well: C7”, the “approximate change … (log10)” value is -0.107.
In the case of `O[C@H]1[C@H](O)[C@@H](O)[C@H](O)[C@@H](O)[C@H]1O` [myo-Inositol], for the setting “Biolog plate: PM1, Biolog well: F3”, the “approximate change … (log10)” value is 0.902.
For the compound `O=NO` [Nitrite], under “Biolog plate: PM3, Biolog well: A3”, the “approximate change … (log10)” value stood at 0.966.
As to `Nc1[nH]cnc2ncnc1-2` [Adenine], the “approximate change … (log10)” value (Biolog plate: PM3, Biolog well: F2) is -0.515.
Regarding `OC[C@H]1O[C@H](OC[C@H]2O[C@H](O[C@H]3[C@H](O)[C@@H](O)[C@@H](O)O[C@@H]3CO)[C@H](O)[C@@H](O)[C@@H]2O[C@H]2O[C@H](CO)[C@@H](O)[C@H](O)[C@H]2O)[C@H](O)[C@@H](O)[C@@H]1O` [Glycogen], the “approximate change … (log10)” value (Biolog plate: PM2, Biolog well: A8) was 0.944.
Turning to `Nc1cc[nH]c(=O)n1` [Cytosine], where the note is “Biolog plate: PM3, Biolog well: F5”, the “approximate change … (log10)” value was 1.14.
`OC[C@@H](O)[C@@H](O[C@H]1O[C@H](CO)[C@@H](O)[C@H](O)[C@H]1O)[C@H](O)[C@@H](O)CO` [Maltitol]: the “approximate change … (log10)” value (Biolog plate: PM2, Biolog well: C5) stood at 1.37.
For `N#C[C@H](O[C@@H]1O[C@H](CO[C@@H]2O[C@H](CO)[C@@H](O)[C@H](O)[C@H]2O)[C@@H](O)[C@H](O)[C@H]1O)c1ccccc1` [Amygdalin], the “approximate change … (log10)” value (Biolog plate: PM2, Biolog well: B4) worked out at 0.966.
Turning to `Nc1nc2[nH]cnc2c(=O)[nH]1` [Guanine], the “approximate change … (log10)” value (Biolog plate: PM3, Biolog well: F6) is -2.83.
On to `O=C(CO)[C@@H](O)[C@@H](O)[C@H](O)CO` [D-Tagatose], for which the “approximate change … (log10)” value (Biolog plate: PM2, Biolog well: D6) came out at 0.859.
For `Nc1nc2c(ncn2[C@@H]2O[C@H](CO)[C@@H](O)[C@H]2O)c(=O)[nH]1` [Guanosine], the “approximate change … (log10)” value (Biolog plate: PM3, Biolog well: F7) is -0.172.
Consider `NCCc1c[nH]cn1` [Histamine], for which, where the note is “Biolog plate: PM3, Biolog well: E1”, the “approximate change … (log10)” value was -0.987.
`O=C1NC(=O)C(=O)N1` [Parabanic Acid]: under “Biolog plate: PM3, Biolog well: G6”, the “approximate change … (log10)” value is -2.58e-05.
In the case of `O=C(O)[C@@H](O)[C@H](O)[C@H](O)[C@@H](O)C(=O)O` [Mucic Acid], where the note is “Biolog plate: PM1, Biolog well: F8”, the “approximate change … (log10)” value worked out at 1.38.
Consider `CC(O)CO` (stereo not given) [1,2-Propanediol], for which the “approximate change … (log10)” value (Biolog plate: PM1, Biolog well: D4) was -0.3.
On to `OC[C@@]12OC[C@@H](O1)[C@@H](O)[C@@H](O)[C@@H]2O` [Sedoheptulosan], for which, for the setting “Biolog plate: PM2, Biolog well: D3”, the “approximate change … (log10)” value was 0.451.
For `Nc1ncnc2c1ncn2[C@H]1C[C@H](O)[C@@H](CO)O1` [2-Deoxy Adenosine], the “approximate change … (log10)” value (Biolog plate: PM1, Biolog well: E11) is 1.37.
Turning to `O=C(O)C[C@H](O)C(=O)O` [L-Malic Acid], the “approximate change … (log10)” value (Biolog plate: PM1, Biolog well: G12) worked out at 1.01.
Take `CCCCCCCC/C=C\CCCCCCCC(=O)OCCOCC(OCCO)C1OCC(OCCO)C1OCCO` (stereo not given) [Tween 80]: for the setting “Biolog plate: PM1, Biolog well: E5”, the “approximate change … (log10)” value is -0.58.

The values above are taken from the supplement of paper PMC11738630.
